Tg IFNy HTS: blocks Toxoplasma gondii growth in the presence of IFN-gamma. 3.8% of 69,000 active. activity change, negative = inhibition, % (concentration not given with the values). Toxoplasma gondii growth in IFN-gamma-treated host cells; stronger effect = lower value; in the data active means activity change below about -70%, passing the limit was not always enough;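 further: host cells are HeLa cells infected with Toxoplasma gondii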
The depositor's hits bear a star; ! = a repeat was not active. Shown is part of a subset that was picked to be rich in hits.

What do the screens show for `CC(C)c1nc2ccc(Br)cn2c1NC1CCCCC1`?
Tg IFNy HTS: 36

How did C[C@@H]1CN([C@@H](C)CO)C(=O)c2cc(NS(C)(=O)=O)ccc2O[C@H]1CN(C)C do in these assays?
Tg IFNy HTS: 0

Results for Cc1ccc(C)c(NC(=O)CN2C(=O)CCc3cc(S(=O)(=O)N4CCCCC4C)ccc32)c1 (configuration not stated) ?
Tg IFNy HTS: 21

How did CCCCNC(=O)c1nc(Nc2cccc(C)c2)c2ccccc2n1 do in these assays?
Tg IFNy HTS: -57

Results for CC(C)c1ccc2c(c1)CCC1C(C)(C(N)=O)CCCC21C (configuration not stated) ?
Tg IFNy HTS: -72*

What do the screens show for `O=C(c1cnc2ccccc2c1)N1CCC2(CC(=O)N(c3cccc(F)c3)C2)C1` (configuration not stated)?
Tg IFNy HTS: -74*

What do the screens show for `COc1ccc(NC(=O)c2ccc(-c3ccc(-c4noc(C)n4)cc3C)cc2)cc1OCCN(C)C`?
Tg IFNy HTS: -77*!

Results for CCOC(=O)c1nc(-c2cccc(-n3cccc3)c2)no1 ?
Tg IFNy HTS: -18

How did Cc1ccc(NC(=O)NC(=O)c2c(C)noc2-c2snnc2C)cc1 do in these assays?
Tg IFNy HTS: -107*

What do the screens show for `Cc1ccc(Nc2c(F)cccc2Cl)c(CC(=O)O)c1`?
Tg IFNy HTS: 17

How did COc1ccc(CN(C(=O)c2cc(C(C)C)c3nncn3n2)C2CCN(C)CC2)cc1 do in these assays?
Tg IFNy HTS: 6

What do the screens show for `Cc1nc(-c2ccc(F)cc2)sc1CCNC(=O)c1cccc(F)c1`?
Tg IFNy HTS: -38

What do the screens show for `O=S(=O)(CCSCc1csc2ccccc12)c1ccc(Cl)cc1Cl`?
Tg IFNy HTS: -40

Results for CC(CCC(=O)NCC(=O)O)C1CCC2C3C(O)CC4CC(O)CCC4(C)C3CCC12C (configuration not stated) ?
Tg IFNy HTS: 4

What do the screens show for `CC(C)OCCN1CCN(S(=O)(=O)c2ccc3oc(=O)ccc3c2)CC1`?
Tg IFNy HTS: 12

How did C(=C/c1ccc2ccccc2n1)/c1ccc2c(c1)OCO2 do in these assays?
Tg IFNy HTS: -94*

What do the screens show for `Cc1cccc(C(=O)Nc2c(C(=O)NCc3ccccn3)[nH]c3ccc(C)cc23)c1`?
Tg IFNy HTS: -10

What do the screens show for `COc1ccccc1OCc1cc(C(=O)N(C)Cc2cc(C)no2)no1`?
Tg IFNy HTS: -9

How did O=C(c1ccc(F)c(F)c1)N1CCc2onc(COCC3CC3)c2C1 do in these assays?
Tg IFNy HTS: -3

What do the screens show for `CCOCc1cnc2n1CCN(Cc1ccsc1)C2C` (configuration not stated)?
Tg IFNy HTS: -41

Results for O=c1[nH]c(=O)n([C@H]2C[C@H](O)[C@@H](CO)O2)cc1F ?
Tg IFNy HTS: -94*

What do the screens show for `COc1ccccc1/C=C/CN1CCNC(C(=O)N2CCCC2)C1` (configuration not stated)?
Tg IFNy HTS: 2

What do the screens show for `CC(C)CNC(=O)C1=NOC2(CCN(C(=O)c3ccccn3)C2)C1` (configuration not stated)?
Tg IFNy HTS: 0

What do the screens show for `O=C(Cn1nnc(-c2ccccc2)n1)NCc1cc(Cl)c2c(c1)OCCCO2`?
Tg IFNy HTS: 3

Results for Cc1ccccc1NC(=O)CN(c1cc(Cl)ccc1C)S(C)(=O)=O ?
Tg IFNy HTS: -39

What do the screens show for `COc1ccccc1C(=O)N1CCc2c([nH]c3ccccc23)C1c1ccccc1` (configuration not stated)?
Tg IFNy HTS: 58

What do the screens show for `O=C(NC1CCCC1)N[C@@H]1C=C[C@H](CC(=O)N2CCOCC2)O[C@@H]1CO`?
Tg IFNy HTS: 3

What do the screens show for `O=C(NCc1noc(-c2cccc(Cl)c2)n1)c1coc(-c2ccccc2)n1`?
Tg IFNy HTS: 102

How did CN1C(=O)CCc2cc(NC(=O)c3cccn3C)ccc21 do in these assays?
Tg IFNy HTS: 182

How did CC(=O)OC[C@H]1O[C@@H](Sc2cccc3cccnc23)[C@H](OC(C)=O)[C@@H](OC(C)=O)[C@H]1OC(C)=O do in these assays?
Tg IFNy HTS: 4

What do the screens show for `CS(=O)(=O)N1CCSC1c1ccco1` (configuration not stated)?
Tg IFNy HTS: 2

Results for CSc1ccc(C2c3[nH]c4ccccc4c3CCN2C(=O)c2ccc(N(C)C)cc2)cc1 (configuration not stated) ?
Tg IFNy HTS: -53

Results for Cc1nn2c(C3CCCN(C(=O)OC(C)(C)C)C3)ccnc2c1-c1cccs1 (configuration not stated) ?
Tg IFNy HTS: -77*

What do the screens show for `COc1ccc(OC)c(CNC(=O)c2nc(Nc3cccc(C)c3)c3ccccc3n2)c1`?
Tg IFNy HTS: -74*

Results for CCOC(=O)N1c2ccc(C(C)C)cc2C=CC1C#N (configuration not stated) ?
Tg IFNy HTS: 204

What do the screens show for `O=c1oc2ccccc2n1CCc1nnc(-c2cccc(Cl)c2)o1`?
Tg IFNy HTS: 13

Results for Cc1cc(-c2cc(O)ccc2Cl)cc2nnc(Nc3ccc(OCCN4CCCC4)cc3)nc12 ?
Tg IFNy HTS: -91*

What do the screens show for `COCC1(C(=O)NCc2ccc3c(c2)CC(C)(C)O3)CCC1`?
Tg IFNy HTS: 4

What do the screens show for `COc1cccc(-c2ccc3nc(C4CCN(C(=O)c5cnccn5)CC4)nn3c2)c1`?
Tg IFNy HTS: -26

Results for CN1C[C@H]2[C@@H](c3ccccc31)[C@@H](CO)N2C(=O)c1cccnc1 ?
Tg IFNy HTS: -4

Results for COCCCN(Cc1ccc(F)cc1)C(=O)Cc1csc(C)n1 ?
Tg IFNy HTS: -2

What do the screens show for `CCCCOc1c(C(=O)c2c(F)cc(C)cc2F)cnc2n[nH]cc12`?
Tg IFNy HTS: -92*

Results for COc1ccc(-n2nc3ccc(NC(=S)NC(=O)c4cccs4)cc3n2)cc1 ?
Tg IFNy HTS: 32

What do the screens show for `CC(=O)Nc1ccc(C)cc1S(=O)(=O)N1CCC2(CC1)Nc1ccccc1-n1cccc12`?
Tg IFNy HTS: -57

How did Cc1ccc(-c2nc(CN3CCC(C(=O)N4CCC(O)(c5ccc(Cl)cc5)CC4)CC3)no2)cc1 do in these assays?
Tg IFNy HTS: 4

How did C[C@@H]1CN([C@@H](C)CO)C(=O)c2c(c3ccccc3n2C)-c2ccccc2CO[C@@H]1CN(C)C do in these assays?
Tg IFNy HTS: -18

What do the screens show for `COc1cccc(CNC(=O)Cn2ncc3c(N4CCOCC4)ncnc32)c1`?
Tg IFNy HTS: 64

How did Cc1ccccc1-c1ccc2c(-c3ncc(C(=O)NCCN(C)C)s3)noc2c1 do in these assays?
Tg IFNy HTS: -54

What do the screens show for `COc1ccccc1-c1ccc([C@H]2[C@@H](CO)N(C(=O)NC3CCCCC3)[C@H]2C#N)cc1`?
Tg IFNy HTS: 39

What do the screens show for `O=C(Nc1ccccc1-c1ccccc1)c1csnn1`?
Tg IFNy HTS: 2

How did CC(c1ccccc1)n1c(SCC(=O)O)nnc1C1CCOCC1 (configuration not stated) do in these assays?
Tg IFNy HTS: 8

What do the screens show for `Cc1nnc(NC(=O)CSc2ccccn2)s1`?
Tg IFNy HTS: 10

How did Cc1ccc(C2c3[nH]c4ccccc4c3CCN2C(=O)CCC2CCCC2)cc1 (configuration not stated) do in these assays?
Tg IFNy HTS: -67

How did COc1ccc(-c2nc3c(s2)CN(S(=O)(=O)c2ccc(Cl)cc2)CC3)cc1 do in these assays?
Tg IFNy HTS: 16

Results for Cc1noc(C)c1CC(=O)N1CCCC1c1ccc(C(=O)N2CCN(C)CC2)cn1 (configuration not stated) ?
Tg IFNy HTS: -14

Results for O=C(Nc1cccc(N2CCC(NC3CCCc4ccccc43)CC2)c1)c1ccncc1 (configuration not stated) ?
Tg IFNy HTS: 22

How did CC(=O)O[C@H]1C[C@@H](O)C(C)(C)C2C[C@@H](OC(C)=O)[C@]3(C)C(CC[C@@]4(C)[C@H](c5ccoc5)OC(=O)C5OC543)[C@]21C (some centres not stated) do in these assays?
Tg IFNy HTS: 18

Results for CCOc1cccc(CNC(=O)c2c(O)c3cccnc3[nH]c2=O)c1 ?
Tg IFNy HTS: 9

Results for CN(C)Cc1cc(C2CCCCN2C(=O)c2ccc3c(c2)OCCO3)nn1C (configuration not stated) ?
Tg IFNy HTS: -1

Assay outcomes deposited in PubChem BioAssay by Broad Institute.
